Records with an inconclusive call do not appear. Where a call stands in place of a potency, no number is given. A number with no mark means an inactive call. Activity calls are given as the source filed them. The call rests on the fitted dose curve; in most records, active means well fitted cell-killing curve with a large enough effect; inconclusive means small, poorly fitted or top-dose-only effect, or effect the other way; inactive means flat fitted curve, though single readings scatter.

This test concerns CASKI. The test is described as follows: Primary qHTS to identify gynecologic anti-cancer compounds using libraries of approved drugs and bioactive compounds (AID 1345084). Further: nearly all actives have a fitted effect of over 55% in size. Conditions: Gynecologic cancer cell panel viability, ATPlite luminescence, 48 h; series mostly up to 57.5 µM. The gist of the method: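 ATP-based viability (ATPlite), 1,000 cells/well, 16 h pre-incubation, 48 h compound at 37 C, 5% CO2, 15 min RT before read.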
`O=C(NCCCCN1CCN(c2cccc(Cl)c2Cl)CC1)c1cc2ccccc2s1`: the Potency result is “inactive”.
In the case of `C/C=C/[C@@H]1C=C[C@@H]2C[C@H](C)CC[C@H]2[C@]1(C)/C(O)=C1/C(=O)[C@@H](CO)N(C)C1=O`, the Potency result was “inactive”.
The same measure, in the same setting: with `CNc1nc(NCc2ccc(NS(C)(=O)=O)cc2Cl)cc(-c2ccccn2)n1` the entry was “inactive”.
As to `N#CC(CCCN1CCN(/N=C/c2cccnc2)CC1)(c1ccccc1)c1ccccc1`, the Potency result was “inactive”.
As for `CCc1cc2c(cc1CC)CC(NCC(O)c1ccc(O)c3[nH]c(=O)ccc13)C2` (stereo unspecified), the Potency result is “inactive”.
`CC(=O)OC1C(OC(=O)c2ccccc2)C2C(=C(C)CCC2(C)C)C23CCC(C)(C2)C(=O)CC13` (stereo unspecified): the Potency entry was “inactive”.
For `CCCc1cc(C)n(C)c(=O)c1CN(C)C(=O)c1cc(-c2ccc(N3CCN(C(C)C)CC3)nc2)cc2c1cnn2C(C)C`, the Potency result is “inactive”.
As for `COC(=O)c1cc(Br)cnc1N1CCC(NC2CCCCC2)C(O)C1` (stereo unspecified), the Potency entry was “inactive”.
For `Cc1ccc(C2(C(=O)N3CCC(n4nc(-c5ccccc5)oc4=O)CC3)CC2)cc1`, the Potency result was “inactive”.
`Cc1c(C2=CCN(C(=O)N(C)C(C)C)CC2)nnn1-c1cccnc1F`: the Potency result is “inactive”.
In the case of `NC(N)=NC(=O)c1cnn(-c2cccc3ncccc23)c1C1CC1`, the Potency result was “inactive”.
Consider `CC1(C)OC[C@H](NC(=O)Nc2ccc(Br)cc2Br)[C@H](c2ccccc2)O1`, for which the Potency entry was “inactive”.
Still for that read-out and setting: with `O=C(Nc1ccccc1)c1ccc(Nc2nnc(-c3ccc(O)cc3)c3ccccc23)cc1` the entry was “inactive”; with `CCCc1ccc(OCC(=O)N(Cc2nc(-c3cccnc3)no2)C(C)C)cc1`, “inactive”.
In the case of `C/C(=C/C=C\C=C\Cc1cnco1)[C@@H](O)C(C)(C)C(N)=O`, the Potency result is “inactive”.
Regarding `CCC(C)CNCC(=O)N1CCC2SC=CC2C1COc1cccc(C)c1` (stereo unspecified), the Potency entry was “inactive”.
Same read-out and setting: with `CNC(=O)c1cc(Oc2ccc(NC(=O)c3cccc(C(F)(F)F)c3)cc2)ccn1` the entry was “inactive”; with `COc1cc(CN(CCN)C(=O)c2cccs2)ccc1OCc1ccccc1`, “inactive”.
For `CO[C@H]1[C@@H](O)[C@H](O[C@H]2CC[C@@]3(C)C(CCC4C3CC[C@]35COC6(COC(=O)C6)C3CCC45O)C2)O[C@@H](C)[C@@H]1OC1OC(CO)C(OC2OC(CO)C(O)C(O)C2O)C(O)C1O` (stereo partly specified), the activity change, negative = cytotoxicity is -2.83% [at 11.6 µM].
Take `O=C1c2ccc(Nc3ccc(F)cc3F)cc2CCc2ccc(OCC(O)CO)cc21` (stereo unspecified): the Potency result is “inactive”.
On to `O=S(=O)(c1ccccc1)N(CC(F)(F)F)c1ccc(C(O)(C(F)(F)F)C(F)(F)F)cc1`, for which the Potency result was “inactive”.
Take `CCC(C)CNCC(=O)N1CCc2sccc2C1COc1cccc(C)c1` (stereo unspecified): the Potency entry was “inactive”.
As to `COc1cc(C(C)C)c(Oc2cnc(N)nc2N)cc1I`, the Potency result is “inactive”.
`Cc1cc(C)cc(-c2cnc3cc(Cl)c(-c4cccc(O)c4)cc3c2OCCCN)c1`: the Potency result was “inactive”.
Consider `C=CC(C)(O)CC/C=C(\C)C(=O)OC1C(O)C(CO)OC(OC(=O)C23CCC(C)(C)CC2C2=CCC4C5(C)CCC(OC6OC(COC7OCC(OC(C)=O)C(O)C7OC7OC(COC(C)=O)C(O)C(O)C7OC(C)=O)C(O)C(O)C6OC6OCC(O)C(O)C6O)C(C)(C)C5CCC4(C)C2(C)C(O)C3O)C1OC1OCC(OC2OCC(O)C(OC3OCC(O)C(O)C3O)C2O)C(O)C1O` (stereo unspecified), for which the activity change, negative = cytotoxicity is -8.72% [at 6.55 µM].
In the case of `CCc1cccc(CC)c1-n1c(C=C(C)C)c(C(=O)N2CCNCC2)cc(-c2nc(-c3ccc(C(F)(F)F)cc3)cs2)c1=O`, the Potency entry was “inactive”.
`Cc1nc(Nc2ccc(F)cc2)nc(N2CCc3ccccc3C2C)c1C` (stereo unspecified): the Potency result was “inactive”.
As for `Cc1ccc(N2CCN(CCC3NC(=O)c4ccccc43)CC2)cc1C` (stereo unspecified), the Potency result is “inactive”.
As for `COc1ccc(S(=O)(=O)Nc2c(C)cc(C)cc2C)cc1`, the Potency entry is “inactive”.
For `O=C(NS(=O)(=O)c1ccc(Br)s1)c1ccc(Cl)cc1Cl`, the Potency entry was “inactive”.
As for `CC1(C)CC[C@]2(C(=O)O)CC[C@]3(C)C(=CCC4[C@@]5(C)C[C@@H](O)[C@H](O)[C@@](C)(CO)C5CC[C@]43C)[C@@H]2[C@@H]1O` (stereo partly specified), the Potency result is “inactive”.
As for `COc1cc2c(cc1-c1c(C)noc1C)ncc1[nH]c(=O)n(C(C)c3ccccn3)c12` (stereo unspecified), the Potency entry is “inactive”.
The same measure, in the same setting: then `Cc1nc2c(C(F)(F)F)cccc2nc1-c1ccc(-c2cccc(S(C)(=O)=O)c2)cc1`, with “inactive”; and `CC(C)C[C@@H](C(=O)N[C@@H](Cc1ccc(OCc2ccccc2)cc1)C(=O)NC(C)(C)C)N(C)Cc1ccc(C(C)(C)C)cc1`, with “inactive”; and `CC1=C(C(=O)OC2CCCCC2)C(c2ccc([N+](=O)[O-])cc2)C2=C(CC(C)(C)CC2=O)N1` (stereo unspecified), with “inactive”.
For the compound `C[C@@H]1O[C@@H](O[C@H]2[C@H](OC(=O)[C@]34CCC(C)(C)C[C@H]3C3=CCC5[C@@]6(C)C[C@H](O)[C@H](O[C@@H]7O[C@H](C(=O)O)[C@@H](O)[C@H](O)[C@H]7O)[C@@](C)(CO)C6[C@H](O)C[C@@]5(C)[C@]3(C)C[C@H]4O)O[C@@H](CO)[C@@H]2O)[C@H](O)[C@H](O)[C@H]1O[C@@H]1OC[C@@H](O)[C@H](O[C@H]2OC[C@](O)(CO)[C@H]2O)[C@H]1O` (stereo partly specified), the activity change, negative = cytotoxicity was -0.268% [at 6.55 µM].

These data come from PubChem BioAssay (NCATS).
